U2OS ROS induce: ROS inducers in U2OS cancer cells, primary screen, cell-based, H2DCF-DA fluorescence. ROS induction (% of piperlongumine), % at 10 µM. U2OS ROS induction. 46,000 compounds, 2% hits; in the data active = ROS induction above about 79%, passing the limit was not always enough;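 also: 0% = DMSO vehicle median and 100% = reference compound median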
YB-1 expression: inhibitors of YB-1 gene expression, primary screen, cell-based, fluorescence | 30,000 compounds, 0.37% hits | AID 434959, 2010 | delta delta Cp (YB-1 minus CDIP) (test concentration not listed) | U2OS, qRT-PCR YB-1 vs CDIP delta delta Cp, 16 h; active compounds read high; zero = DMSO, each unit about twofold;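 active = delta delta Cp rounded down to an integer at or above 3, about 3 SD of DMSO wells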;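 also: higher means less YB-1 transcript or more CDIP transcript relative to DMSO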
The depositor's hits bear a star; nt = no result shown. This is a sample that favours compounds with a hit; in the whole collection about 2.1% have one here.

SMILES	U2OS ROS induce	YB-1 expression
O=C1N(CCS(=O)(=O)c2ccccc2)Cc2ccccc2[C@@H]2OC(c3ccc(OCCCO)cc3)=N[C@]12Cc1ccccc1	387*	-0.33
CCCCC1CCC(C(=O)N(Cc2sccc2C)C2CCS(=O)(=O)C2)CC1 (stereo not given)	14	nt
O=C(NCCc1ccccc1)C1CCCN(c2ncnc3c2sc2cccc(F)c23)C1 (stereo not given)	43	nt
NC(=O)/C(=C/c1ccc(Cl)cc1)NC(=O)c1ccccc1	-4	nt
CN(CCO)C(=O)c1ccc2c(c1)C(=O)c1ccccc1-2	19	0.66
O=c1n(CCCN2CCN(c3cccc(Cl)c3)CC2)nc2ccccn12	-1	-0.52
CCC(Sc1nnnn1-c1ccccc1)C(=O)Nc1sc2c(c1C#N)CCCC2 (stereo not given)	95*	0.18
O=C(CSc1ccc(F)cc1Cl)C12CC3CC(CC(C3)C1)C2	10	7.2*
C[C@H]1CN([C@@H](C)CO)C(=O)Cc2cc(NC(=O)Nc3ccc(F)cc3)ccc2O[C@H]1CN(C)S(=O)(=O)c1cn(C)cn1	-5	8.1*
CC(=O)OC/C(=C\COc1cc(=O)oc2cccc(C)c12)CCC=C(C)C	110*	-0.56
CCS(=O)CCSc1nc(-c2ccc(C)cc2)cc(-c2ccccc2)c1C#N (stereo not given)	-8	nt
C[C@H]1CN([C@@H](C)CO)C(=O)Cc2cc(NS(=O)(=O)c3cn(C)cn3)ccc2O[C@@H]1CN(C)Cc1ccc(Oc2ccccc2)cc1	-7	0.53
O=C(NCc1ccco1)c1ccc(Cn2c(=S)[nH]c3ccc(Br)cc3c2=O)cc1	81*	nt
C=CCNC(=O)[C@H]1[C@@H]2C(=O)O[C@@H](c3ccccc3)[C@@H](c3ccccc3)N2[C@@H](c2ccc(OCCO)cc2)[C@]12C(=O)Nc1ccc(C#CCC(C(=O)OC)C(=O)OC)cc12	157*	-0.063
COc1cccc(NC(=O)N(C)C[C@@H]2OCc3cn(nn3)CCCC(=O)N([C@H](C)CO)C[C@H]2C)c1	108*	-0.23
Cc1ccccc1N/C(=N\S(=O)(=O)c1ccccc1)c1ccccc1	48	nt
C[C@H](CO)N1C[C@H](C)[C@@H](CN(C)C(=O)Nc2ccc3c(c2)OCO3)Oc2c(NS(=O)(=O)c3ccccc3)cccc2C1=O	-4	0.093
Cc1ccc(S(=O)(=O)N(C)C[C@@H]2Oc3ccc(NC(=O)Nc4ccc(C(F)(F)F)cc4)cc3CC(=O)N([C@@H](C)CO)C[C@@H]2C)cc1	98*	0.041
C[C@H]1CN([C@@H](C)CO)C(=O)c2cc(NC(=O)Nc3ccc(C(F)(F)F)cc3)ccc2O[C@@H]1CN(C)C(=O)Nc1ccc2c(c1)OCO2	31	0.11
CCc1ccc(NC(=O)NC(C)c2c(-n3cccc3)sc3c2CCCC3)cc1 (stereo not given)	9	nt
CC1=CC2OC3[C@H](O)C[C@](C)([C@@]2(CO)CC1=O)[C@]31CO1 (stereo not given in full)	-9	-0.49
O=C(NCC1CCCN2CCCCC12)c1cccc(Br)c1 (stereo not given)	-5	nt
COc1ccc([Si](C)(C)[C@H]2[C@H](CCn3cc([C@H](O)c4ccccc4)nn3)O[C@@]3(C(=O)N(Cc4cccc(N5CCC5=O)c4)c4ccccc43)[C@@H]2C)cc1	61	0.037
C[C@@H]1CCCCO[C@@H](CN(C)CC2CC2)[C@@H](C)CN([C@H](C)CO)C(=O)c2cc(NS(=O)(=O)c3ccc(F)cc3)ccc2O1	12	-0.29
CCOC(=O)c1cnc2ccc(OCC)cc2c1NCCCN1CCOCC1	52	nt
CCC1=Nc2cc(C(=O)NCCN3CCCCCC3)ccc2Sc2ccc(C)cc21	10	nt
CCOC(=O)c1sc(SC)c2c1CC(c1ccc(OC)cc1)CC2=O (stereo not given)	136*	-0.38
c1ccc2sc(NC3=NCN(C4CCCCCC4)CN3)nc2c1	100*	0.36
C[C@@H]1CN([C@@H](C)CO)C(=O)c2cccc(NC(=O)C3CCOCC3)c2O[C@@H]1CN(C)C(=O)NC1CCCCC1	-10	-0.01

Screening results deposited in PubChem by Broad Institute.
